In test [1] the target is Lysosomal acid glucosylceramidase (Homo sapiens) (UniProt P04062). Put plainly: Glucocerebrosidase-p2 (AID 348; in the data active means potency below about 10 µM; further: potency means the concentration at half of the fitted maximal effect). Particulars: purified GBA, blue fluorogenic substrate, 40 min. In outline: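 Compounds titrated from 0.6 nM upwards against 0.2 nM enzyme in pH 5.9 citric acid/KH2PO4, taurocholate, tween-20; blue fluorogenic substrate 80 uM, 40 min room temperature, stopped and read Ex 365/Em 440 for AC50.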
Chain of Lysosomal acid glucosylceramidase (Homo sapiens) (P04062 whole entry, looked up): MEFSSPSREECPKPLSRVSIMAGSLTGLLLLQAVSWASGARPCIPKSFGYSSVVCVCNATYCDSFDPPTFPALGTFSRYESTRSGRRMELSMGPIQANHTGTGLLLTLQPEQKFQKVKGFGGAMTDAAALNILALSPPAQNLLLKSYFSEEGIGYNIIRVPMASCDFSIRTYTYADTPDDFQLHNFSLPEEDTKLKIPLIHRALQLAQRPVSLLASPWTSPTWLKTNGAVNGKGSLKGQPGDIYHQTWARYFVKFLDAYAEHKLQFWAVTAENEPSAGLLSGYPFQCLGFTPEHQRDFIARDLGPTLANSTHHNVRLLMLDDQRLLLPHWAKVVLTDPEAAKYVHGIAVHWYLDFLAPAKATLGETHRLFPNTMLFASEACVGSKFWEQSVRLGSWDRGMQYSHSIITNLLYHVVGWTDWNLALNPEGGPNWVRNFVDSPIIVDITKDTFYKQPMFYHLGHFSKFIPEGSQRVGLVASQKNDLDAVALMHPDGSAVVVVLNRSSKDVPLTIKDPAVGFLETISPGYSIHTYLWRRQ

Test [2] can be described thus: AP1 Signaling Pathway (AID 357).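 Further: ME-180 reporter cells stimulated with EGF at its EC50 level; on the % scale 0 is the no-effect control and ±100 the full control effect.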 Particulars: ME-180 AP-1-bla reporter, EGF-induced, beta-lactamase ratio, 5 h; at 7.69 µM (top of the series) unless noted. In short, it runs like this:
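Beta-lactamase reporter under AP-1 response element, ME-180 background. Stimulus: EC50 EGF. Compound exposure 5 h, 37 °C. Detection: CCF4, 2.5 h RT, 460/530 nm. Values: AC50 from titration.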

Test [3] is described as follows: Stat Signaling Pathway (AID 446).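 Further: ME-180 cervical cancer cells given 40 pM IL-6 alongside compound; SIE-controlled beta-lactamase reporter measured as 460/530 nm FRET emission ratio; on the % scale 0 is the no-effect control and ±100 the full control effect.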 Particulars: ME-180 SIE beta-lactamase reporter, IL-6 stimulated, 5 h; at 7.69 µM (top of the series) unless noted. In short, it runs like this: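 IL-6/STAT signaling read in ME-180 cells via an SIE beta-lactamase reporter. Stimulus was 40 pM IL-6 (its AC50) for 5 hrs, so both activation and inhibition register.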
The target in test [4] is Glucocorticoid receptor (Homo sapiens) (UniProt P04150). Put plainly: GR-EFC Redistribution (AID 451; calls by dose curve; further: potency means the concentration at half of the fitted maximal effect). Particulars: CHO-K1 GR-EFC translocation, beta-gal luminescence, 2 h. In outline:
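CHO-K1 cells expressing nuclear EA and GR-ED fragments of b-gal; compounds titrated up to 46 uM final, 2 h at 37 C. GR nuclear translocation read as complemented b-gal luminescence after 1 h RT detection.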

In test [5] the target is Mitogen-activated protein kinase 10 (Mus musculus) (UniProt Q61831). Put plainly: JNK3 AlphaScreen Assay (AID 530).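 Further: kinase came from lysate of stimulated human HepG2 cells; signal reports phosphorylation of biotinylated GST-cJun 1-79 at Ser73 with 10 µM ATP; on the % scale 0 is the no-effect control and ±100 the full control effect.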 Particulars: JNK3 lysate, c-Jun phosphorylation; series mostly up to 57.1 µM. In short, it runs like this: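 Pre-activated (IL-1β/TNFα) JNK3 in HepG2 lysates phosphorylates biotin-GST-cJun(1-79), 10 uM ATP; anti-phospho-cJun(Ser73) AlphaScreen read at room temperature, pH 7.6 Tris buffer. Compounds pre-incubated 15 min as titrations.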
(In general: In Alpha technology, singlet oxygen from a donor bead excites a nearby acceptor bead.)

Test [6] concerns the target 3',5'-cyclic-AMP phosphodiesterase 4B (Homo sapiens) (UniProt Q07343). Kind of test: qHTS Assay for Inhibitors of PDE-IV (AID 607; active means well fitted activation curve with a large enough effect in the main read-out, with a control signal flat, not every such curve was filed as active; further: % of control where 0% means no effect). Particulars: HEK293 ACTOne CNG channel cells, membrane potential fluorescence; series mostly up to 22.9 µM. In short, it runs like this: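 Live HEK293 cells with a modified cyclic nucleotide-gated (CNG) channel report intracellular cAMP via membrane-potential dye fluorescence (ex 535/em 590 nm). Endogenous PDE-IV was targeted. Compounds were tested at up to 22.9 uM final; RO 20-1724 100 uM served as control.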
(In general: Quantitative high-throughput screening tests each substance at several concentrations.)

Test [7] is described as follows: qHTS Assay for Identification of Small Molecule Agonists for Hypoxia Response Element Signaling Pathway (AID 914; active means well fitted activation curve with a large enough effect in the signal ratio, with a control signal flat, not every such curve was filed as active; the % refers to the signal ratio; further: % of control where 0% means no effect). Particulars: ME-180 (cervical carcinoma) HRE-bla reporter, beta-lactamase ratio, CoCl2, 17 h; activation: stronger effect = higher value. In short, it runs like this:
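Positive modulation of EC50 CoCl2-induced hypoxia response element signaling is measured in ME-180 cells with a beta-lactamase reporter. Compounds are titrated, incubation runs 17 hours, and %Activity derives from the blue/green ratio.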

Test [8] can be described thus: qHTS Assay for Lipid Storage Modulators (AID 1519; calls by dose curve). Particulars: Drosophila S3 cells, BODIPY lipid droplet/cell ratio, laser cytometry, cells loaded with oleic acid; for activity change, negative = inhibition: at 57.5 µM (top of the series). In outline: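 Cells seeded at 5,000 per well were treated with compounds over a concentration series and loaded with oleic acid (400 uM, as added). Lipid droplet fluorescence (488 nm excitation, 500-530 nm channel) was read by laser-scanning cytometry and normalized to 20 uM Triacsin C.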

A short description of test [9]: Primary qHTS for small molecule stabilizers of the endoplasmic reticulum resident proteome: Secreted ER Calcium Modulated Protein (SERCaMP) assay (AID 1508630; active means well fitted curve in the direction sought with a large enough effect; an effect the other way counts as inactive or inconclusive; further: on the % scale 0 is the no-effect control and ±100 the full control effect). Particulars: SH-SY5Y GLuc-SERCaMP (Gaussia luciferase released on ER calcium loss) secretion, thapsigargin, luminescence; series mostly up to 38.4 µM. In outline: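 GLuc-SERCaMP-expressing SH-SY5Y cells, pretreated 16 h with compound, are challenged with thapsigargin to empty ER calcium stores; after 4 h, coelenterazine is added directly to the medium and luminescence is imaged.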

For test [10], the target named is Cytochrome P450 1A2 (Homo sapiens) (UniProt P05177). Kind of test: p450-cyp1a2 (AID 410; calls by dose curve; further: potency means the concentration at half of the fitted maximal effect). Particulars: recombinant CYP1A2, luciferin-ME demethylation, luminescence; series mostly up to 57 µM. In outline: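 Luminescent readout of luciferin formed from Luciferin-ME by human CYP1A2; data normalized against complete inhibition by 57 uM furafylline. Enzyme 20nM, substrate 100uM at Km, 100mM KPO4 buffer, 60 min reaction at room temperature.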
Chain of Cytochrome P450 1A2 (Homo sapiens) (P05177 whole entry, looked up): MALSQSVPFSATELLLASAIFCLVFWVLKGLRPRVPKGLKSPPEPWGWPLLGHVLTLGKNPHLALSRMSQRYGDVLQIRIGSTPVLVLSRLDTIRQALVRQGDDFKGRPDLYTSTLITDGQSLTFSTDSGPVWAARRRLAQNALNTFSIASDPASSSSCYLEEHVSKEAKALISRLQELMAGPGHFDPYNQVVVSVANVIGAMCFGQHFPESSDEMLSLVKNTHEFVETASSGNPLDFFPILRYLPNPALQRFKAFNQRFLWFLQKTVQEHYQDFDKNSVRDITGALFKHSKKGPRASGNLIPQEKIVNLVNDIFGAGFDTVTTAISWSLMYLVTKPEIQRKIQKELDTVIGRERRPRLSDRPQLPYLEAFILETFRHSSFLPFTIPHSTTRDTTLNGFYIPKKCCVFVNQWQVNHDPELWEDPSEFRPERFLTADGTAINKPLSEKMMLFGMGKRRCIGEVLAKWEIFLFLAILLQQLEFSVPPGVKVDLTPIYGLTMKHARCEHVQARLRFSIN

The nature of test [11]: NFAT Signaling Pathway (AID 444). Particulars: Jurkat NFAT-bla M1, carbachol, beta-lactamase ratio, 5 h; at 7.69 µM (top of the series) unless noted. In short, it runs like this:
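Jurkat cells with NFAT-driven β-lactamase reporter and co-expressed M1 receptor, stimulated with carbachol (final 1 uM, ~EC50), compound titration, 5 h at 37 °C. CCF4 loaded 1 h at RT; 460/530 nm ratio gave %activity and AC50.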

In test [12] the target is Glucocorticoid receptor (Homo sapiens) (UniProt P04150). Put plainly: GR-GFP Redistribution (AID 450;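 active means compounds whose dose series gives a full or clear partial fitted curve of increased nuclear translocation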; further: potency means the concentration at half of the fitted maximal effect). Conditions: U2OS GR-GFP nuclear translocation, laser cytometry, 2 h.
Chain of Glucocorticoid receptor (Homo sapiens) (P04150 whole entry, looked up, the tested form may be a part): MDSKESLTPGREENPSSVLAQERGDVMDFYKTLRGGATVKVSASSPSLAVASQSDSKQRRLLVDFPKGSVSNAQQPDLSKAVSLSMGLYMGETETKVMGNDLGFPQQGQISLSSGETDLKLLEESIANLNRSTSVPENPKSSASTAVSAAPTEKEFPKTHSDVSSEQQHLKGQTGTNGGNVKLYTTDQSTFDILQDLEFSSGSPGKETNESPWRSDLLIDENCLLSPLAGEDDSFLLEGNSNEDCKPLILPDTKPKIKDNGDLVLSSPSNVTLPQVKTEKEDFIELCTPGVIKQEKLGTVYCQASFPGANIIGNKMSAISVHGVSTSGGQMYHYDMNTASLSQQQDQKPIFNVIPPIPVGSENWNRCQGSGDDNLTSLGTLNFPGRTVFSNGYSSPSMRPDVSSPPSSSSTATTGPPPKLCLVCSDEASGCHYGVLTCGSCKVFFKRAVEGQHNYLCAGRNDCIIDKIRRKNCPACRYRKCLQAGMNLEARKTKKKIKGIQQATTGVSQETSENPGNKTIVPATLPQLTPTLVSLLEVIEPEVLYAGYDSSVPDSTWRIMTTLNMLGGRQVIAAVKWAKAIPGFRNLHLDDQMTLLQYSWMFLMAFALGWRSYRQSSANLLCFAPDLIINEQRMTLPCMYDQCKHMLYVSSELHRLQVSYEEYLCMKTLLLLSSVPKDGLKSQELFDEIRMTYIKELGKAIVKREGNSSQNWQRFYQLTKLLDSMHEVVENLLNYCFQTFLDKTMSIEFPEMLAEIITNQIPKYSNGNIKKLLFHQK
The target in test [13] is Cytochrome P450 3A4 (Homo sapiens) (UniProt P08684). Kind of test: qHTS Assay for Activators of Cytochrome P450 3A4 (AID 885; active means well fitted curve in the direction sought with a large enough effect; an effect the other way counts as inactive or inconclusive; further: nearly all actives have a fitted effect of over 65% in size). Particulars: recombinant CYP3A4, Luciferin-PPXE luminescence, 60 min; series mostly up to 57.1 µM. In outline:
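Quantitative HTS format: compounds preincubated with 20nM human CYP3A4 and Luciferin-PPXE substrate at KM, reaction started by NADPH regeneration, stopped after 60 min, luciferase luminescence read 20 min later.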

Test [14] has as its target Cytochrome P450 2C19 (Homo sapiens) (UniProt P33261). Put plainly: qHTS Assay for Inhibitors and Substrates of Cytochrome P450 2C19 (AID 899; active means well fitted curve in the direction sought with a large enough effect; an effect the other way counts as inactive or inconclusive; further: nearly all actives have a fitted effect of over 60% in size; further: potency means the concentration at half of the fitted maximal effect). Particulars: recombinant CYP2C19, luciferin-H EGE luminescence; series mostly up to 57.1 µM. In short, it runs like this: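 Signal comes from luciferase acting on luciferin released by CYP2C19-mediated hydroxylation of Luciferin-H EGE, 10uM (KM). Assay mix: 5nM enzyme, 50mM KPO4; 60 min at 37C with NADPH regeneration. Data normalized against 57uM ketoconazole.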

Test [15] in a line: Confirmation and Secondary Assay for Modulators of Hemoglobin Beta Chain Splicing at IVS2 705 locus (AID 930; active means well fitted curve in the direction sought with a large enough effect; an effect the other way counts as inactive or inconclusive;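 further: HeLa cells stably expressing the EGFP-705 splicing reporter; GFP fluorescence per well restored by corrected splicing of the IVS2-705 intron in EGFP; % of control where 0% means no effect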). Conditions: HeLa EGFP-705 splicing reporter, GFP fluorescence, 48 h; series mostly up to 38.3 µM. In outline: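 First, HeLa EGFP-705 cells are seeded at 500/well in Optimem with 2% FCS and left overnight. Next, compound or DMSO is added for 2 days. Finally wells are laser-scanned and total peak GFP intensity scored.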

For test [16], the target named is Ubiquitin carboxyl-terminal hydrolase 1 (Homo sapiens) (UniProt O94782). Kind of test: Inhibitors of USP1/UAF1: Pilot qHTS (AID 504865; active means well fitted curve in the direction sought with a large enough effect; an effect the other way counts as inactive or inconclusive;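 further: rhodamine fluorescence freed from ubiquitin-rhodamine substrate followed over time; top concentration of the series differs between compounds; on the % scale 0 is the no-effect control and ±100 the full control effect; nearly all actives have a fitted effect of over 35% in size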). Conditions: purified USP1/UAF1, Ub-rhodamine cleavage fluorescence; series mostly up to 54.9 µM. In short, it runs like this: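 Deubiquitinase activity followed as kinetic rhodamine fluorescence release from 150 nM Ub-Rho. 1 nM USP1/UAF1 with compound, after 15 min room-temperature preincubation, in HEPES pH 7.8 buffer containing TCEP, EDTA, BSA and Tween-20.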
Chain of Ubiquitin carboxyl-terminal hydrolase 1 (Homo sapiens) (O94782 whole entry, looked up): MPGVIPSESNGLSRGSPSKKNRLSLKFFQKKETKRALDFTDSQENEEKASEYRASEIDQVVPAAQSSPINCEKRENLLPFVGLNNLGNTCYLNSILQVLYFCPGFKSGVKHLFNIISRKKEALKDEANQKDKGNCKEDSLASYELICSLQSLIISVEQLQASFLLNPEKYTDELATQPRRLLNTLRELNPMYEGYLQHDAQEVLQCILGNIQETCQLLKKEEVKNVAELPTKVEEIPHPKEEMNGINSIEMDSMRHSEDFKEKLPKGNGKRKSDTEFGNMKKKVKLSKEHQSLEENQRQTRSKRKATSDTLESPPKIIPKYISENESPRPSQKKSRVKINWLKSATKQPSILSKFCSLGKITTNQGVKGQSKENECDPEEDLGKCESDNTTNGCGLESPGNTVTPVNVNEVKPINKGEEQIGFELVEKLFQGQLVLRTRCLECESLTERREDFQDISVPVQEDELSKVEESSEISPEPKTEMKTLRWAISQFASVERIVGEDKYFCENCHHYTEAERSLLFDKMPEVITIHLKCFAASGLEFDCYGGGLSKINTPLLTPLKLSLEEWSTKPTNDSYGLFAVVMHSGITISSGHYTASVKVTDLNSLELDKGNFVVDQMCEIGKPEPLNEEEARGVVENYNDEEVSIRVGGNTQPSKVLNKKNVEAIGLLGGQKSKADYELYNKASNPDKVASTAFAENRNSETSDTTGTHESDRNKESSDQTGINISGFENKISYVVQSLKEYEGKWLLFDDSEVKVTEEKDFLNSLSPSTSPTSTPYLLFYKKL

The mark [17] stands for this setting: measured here: cell count channel max response.
The mark [18] stands for this setting: measured here: lipid channel max response.

Records with an inconclusive call do not appear. Active and inactive are the calls of the source. Unless noted, the call rests on the fitted dose curve; in most records, active means well fitted curve in either direction with a large enough effect (not every such curve was filed as active); inconclusive means small, poorly fitted or top-dose-only effect, or another doubt; inactive means flat fitted curve, though single readings scatter. Where only a bound is given, the exact number is not on record here.

Chain of 3',5'-cyclic-AMP phosphodiesterase 4B (Homo sapiens) (Q07343 whole entry, looked up): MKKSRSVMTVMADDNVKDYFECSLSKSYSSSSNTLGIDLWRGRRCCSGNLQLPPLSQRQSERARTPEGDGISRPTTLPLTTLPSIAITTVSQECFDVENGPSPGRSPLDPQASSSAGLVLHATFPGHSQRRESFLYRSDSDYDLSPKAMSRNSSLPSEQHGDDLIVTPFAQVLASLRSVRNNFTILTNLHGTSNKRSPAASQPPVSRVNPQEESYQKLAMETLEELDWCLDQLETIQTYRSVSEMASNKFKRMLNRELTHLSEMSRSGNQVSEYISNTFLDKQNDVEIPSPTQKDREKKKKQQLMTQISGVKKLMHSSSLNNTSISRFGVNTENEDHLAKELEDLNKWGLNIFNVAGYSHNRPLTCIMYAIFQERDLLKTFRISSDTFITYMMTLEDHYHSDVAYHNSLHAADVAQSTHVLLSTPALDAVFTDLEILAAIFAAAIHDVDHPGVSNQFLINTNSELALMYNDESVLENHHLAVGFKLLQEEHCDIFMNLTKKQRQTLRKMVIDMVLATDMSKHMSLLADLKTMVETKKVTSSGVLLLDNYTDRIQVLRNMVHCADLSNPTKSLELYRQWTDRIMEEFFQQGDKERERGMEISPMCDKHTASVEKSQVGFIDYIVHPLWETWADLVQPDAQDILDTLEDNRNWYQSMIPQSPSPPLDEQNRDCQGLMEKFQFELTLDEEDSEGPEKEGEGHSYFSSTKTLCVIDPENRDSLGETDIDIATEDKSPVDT
Chain of Cytochrome P450 2C19 (Homo sapiens) (P33261 whole entry, looked up): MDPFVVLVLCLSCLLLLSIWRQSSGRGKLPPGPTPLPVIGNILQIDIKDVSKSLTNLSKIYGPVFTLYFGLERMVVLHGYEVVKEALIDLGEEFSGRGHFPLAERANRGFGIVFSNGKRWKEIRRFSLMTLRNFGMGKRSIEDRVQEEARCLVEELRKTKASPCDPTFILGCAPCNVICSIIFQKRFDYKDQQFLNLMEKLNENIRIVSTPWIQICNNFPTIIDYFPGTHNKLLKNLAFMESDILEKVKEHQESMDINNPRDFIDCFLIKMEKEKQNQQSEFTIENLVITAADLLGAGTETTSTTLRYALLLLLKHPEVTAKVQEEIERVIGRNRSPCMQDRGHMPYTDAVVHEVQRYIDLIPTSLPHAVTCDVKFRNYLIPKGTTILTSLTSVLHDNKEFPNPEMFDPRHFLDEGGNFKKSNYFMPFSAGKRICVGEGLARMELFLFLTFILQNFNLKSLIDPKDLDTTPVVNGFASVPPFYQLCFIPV
Chain of Cytochrome P450 3A4 (Homo sapiens) (P08684 whole entry, looked up): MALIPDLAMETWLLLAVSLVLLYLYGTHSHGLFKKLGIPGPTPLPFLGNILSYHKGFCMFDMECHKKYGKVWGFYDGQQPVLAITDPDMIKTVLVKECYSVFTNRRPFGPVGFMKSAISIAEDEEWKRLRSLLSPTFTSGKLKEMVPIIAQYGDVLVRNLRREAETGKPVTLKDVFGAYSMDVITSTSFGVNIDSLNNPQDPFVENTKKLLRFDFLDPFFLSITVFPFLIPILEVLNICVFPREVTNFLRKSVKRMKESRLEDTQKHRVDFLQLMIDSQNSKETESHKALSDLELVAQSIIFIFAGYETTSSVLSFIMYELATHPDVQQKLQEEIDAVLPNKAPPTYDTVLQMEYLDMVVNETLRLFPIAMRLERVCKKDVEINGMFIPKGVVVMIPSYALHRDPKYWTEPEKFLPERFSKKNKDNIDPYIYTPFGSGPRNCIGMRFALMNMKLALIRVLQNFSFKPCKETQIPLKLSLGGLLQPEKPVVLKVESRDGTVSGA

Regarding `COc1ccccc1CN1CCCC2(CCN(S(=O)(=O)c3ccccc3)CC2)C1`, the Potency in [1] was > 11.4 µM (inactive); in [4] it was > 46 µM (inactive). Besides, the results for the activity change, negative = inhibition in test [2] and in test [8] were 0.799% (inactive) and 0.969% (inactive), respectively. For the same compound, the activity, negative = inhibition in test [3] is 1.94% (inactive). The Potency entry in test [5] and in test [6] was “inactive” in each case. The activation in test [7] was -6.58% (inactive). Also, the max response in test [8] (setting [17]) was -4.49%; in test [8] (setting [18]) it was 1.25%. Moreover, the outcome in [9] was inactive.
`COc1ccccc1CN1CC2(CCN(C(=O)c3cccc(F)c3)CC2)C1`: the results for the Potency in test [1] and in test [4] were > 11.4 µM (inactive) and > 46 µM (inactive), respectively. The activity change, negative = inhibition is -3.72% (inactive) in [2] and 3.26% (inactive) in test [8]. For the same compound, the activity, negative = inhibition in test [3] is 0.108% (inactive). The Potency entry in test [5] and in [6] was “inactive” each time. Besides, the max response in test [8] (setting [17]) was 8.06%; in test [8] (setting [18]), 13.5%. Besides, in [9], the outcome was inactive.
Regarding `COc1ccc(C(=O)N2CCC3(CCCN(c4ccccc4)C3)CC2)cc1`, the values for the Potency in test [1] and in test [4] were > 11.4 µM (inactive) and > 46 µM (inactive), respectively. The activity change, negative = inhibition in [2] was -1.35% (inactive); in [8], -17.3% (inactive). Besides, in [3], the activity, negative = inhibition was -0.767% (inactive). In addition, the Potency entry in test [5] and in test [6] was “inactive” throughout. In addition, the figures for the max response in [8] (setting [17]) and in test [8] (setting [18]) were 1.98% and -15%, respectively. Besides, the result in test [9] was inactive.
In the case of `COc1ccccc1CNc1ncncc1-c1ccccc1C`, the Potency in [1] is > 11.4 µM (inactive); in test [10], 7.94 µM (active); in test [12], > 46 µM (inactive); in test [4], > 46 µM (inactive); in test [14], 3.98 µM (active). Also, the figures for the activity change, negative = inhibition in test [11] and in test [8] were -19.5% (inactive) and 9.38% (inactive), respectively. In test [3], the activity, negative = inhibition is 12.8% (inactive). The Potency entry in test [5], in [6], in test [13] and in [16] was “inactive” in each case. In addition, the compound was classed as inactive in test [15] and in test [9]. Further, the max response was -3.12% in test [8] (setting [17]) and 5.51% in test [8] (setting [18]).
Regarding `COC(=O)N1CCC2(CCCN(c3ccncc3)C2)CC1`, the Potency was > 11.4 µM (inactive) in test [1] and > 46 µM (inactive) in test [4]. The results for the activity change, negative = inhibition in test [2] and in test [8] were -3.28% (inactive) and 5.16% (inactive), respectively. For the same compound, the activity, negative = inhibition in test [3] was 5.05% (inactive). Moreover, the Potency entry in test [5], in test [6] and in test [14] was “inactive” each time. In addition, the max response is 21.3% in test [8] (setting [17]) and 29.2% in [8] (setting [18]). In addition, the outcome in test [9] was inactive.
For the compound `O=C(c1cnccn1)N1CCC2(CCCN(Cc3ccccc3)C2)CC1`, the figures for the Potency in [1] and in test [4] were > 11.4 µM (inactive) and > 46 µM (inactive), respectively. In addition, the activity change, negative = inhibition in test [2] was -6.44% (inactive); in test [8], 1.18% (inactive). Moreover, the activity, negative = inhibition in [3] is -11.8% (inactive). Besides, the Potency result in [5] and in test [6] was “inactive” each time. Also, in test [7], the activation is 16.9% (inactive). The figures for the max response in test [8] (setting [17]) and in test [8] (setting [18]) were 14.6% and 17.1%, respectively. Moreover, the outcome in [9] was inactive.
On to `O=C(c1ccncc1)N1CCC2(CC1)CN(c1ccncc1)C2`, for which the Potency in test [1] is > 11.4 µM (inactive); in [4] it was > 46 µM (inactive). Further, the activity change, negative = inhibition is 6.26% (inactive) in test [2] and 1.59% (inactive) in test [8]. Besides, in test [3], the activity, negative = inhibition was 1.34% (inactive). Also, the Potency result in [5] and in [6] was “inactive” in each case. Moreover, the max response in test [8] (setting [17]) is -20.1%; in test [8] (setting [18]), -17.6%. The outcome in [9] was inactive.
With `O=C(c1cnccn1)N1CCC2(CCN(Cc3ccccc3)CC2)CC1`, the Potency in test [1] was > 11.4 µM (inactive); in test [4], > 46 µM (inactive). Moreover, the activity change, negative = inhibition is 12.5% (inactive) in test [2] and 2.37% (inactive) in test [8]. Besides, the activity, negative = inhibition in test [3] was -1.26% (inactive). In addition, the Potency entry in [5] and in [6] was “inactive” each time. In addition, the figures for the max response in test [8] (setting [17]) and in test [8] (setting [18]) were 7.12% and 14.3%, respectively. In addition, the outcome in [9] was inactive.

Source of the values: PubChem BioAssay (NCATS).
